One assay addresses Albumin (Bos taurus) (UniProt P02769). The assay can be described thus: bovine serum albumin binders on microarray, profiling panel, artefact control for SMM control protein annotation, biochemical, small-molecule microarray, Alexa647 label, 635/667 nm fluorescence (AID 1118).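 Further: score merges 667 nm emission intensity and signal-to-noise per printed compound spot.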 As to conditions: BSA-A647 binding, fluorescence 635 nm, higher = more signal.
Assay [1] is described as follows: small-molecule microarray binders of probe aXIP, primary screen, biochemical, NeuroSMM set, 635/667 nm fluorescence (AID 1119).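 Further: probe is the protein aXip251-270 applied at 1 µg/mL to compound-printed slides; binding of probe to printed compounds measured as 667 nm fluorescence plus signal to noise.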 The note with it: higher = more signal, called active from +8 up or from −8 down.
Assay [2] can be described thus: small-molecule binders of probe aNOTCH3, primary screen, biochemical, small-molecule microarray, 635/667 nm fluorescence (AID 1120).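 Further: probe is a biotin-tagged antibody raised against NOTCH3 rather than NOTCH3 protein; score merges spot fluorescence near 667 nm with spot signal to noise.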 As to conditions: higher = more signal.
Assay [3] in a line: small-molecule binders of probe aNOTCH2, primary screen, biochemical, small-molecule microarray, 635/667 nm fluorescence (AID 1121).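 Further: score merges feature fluorescence read at 667 nm with its signal to noise.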 As to conditions: higher = more signal.
Assay [4] addresses Carbonic anhydrase 2 (Homo sapiens) (UniProt P00918). The assay can be described thus: CAII small-molecule binders, profiling panel, biochemical, small-molecule microarray, Alexa647-labelled CAII (AID 1122). As to conditions: CAII-A647 binding fluorescence, higher = more signal.
Assay [5] is described as follows: COS7 lysate on small-molecule microarray, probe aHis, 635 nm (AID 1123).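 Further: z-score combines 667nm fluorescence intensity with signal-to-noise per printed compound spot.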 As to conditions: COS7 cell lysate, fluorescence, higher = more signal.
Assay [6] is described as follows: compound binding in COS7 lysate, probe aLAP1, primary screen, cell lysate, small-molecule microarray (AID 1124).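 Further: lysate comes from COS7 cells expressing LAP1 and is applied at 0.3 µg/mL; score merges spot fluorescence near 667 nm with signal-to-noise over triplicate slides.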 The note with it: probe aLAP1, fluorescence, higher = more signal.
For a further assay, the system named is Sam68 (KHDRBS1). Kind of assay: Sam68 small-molecule binders, primary screen, biochemical, small-molecule microarray, 635 nm fluorescence (AID 1125).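 Further: score merges 667 nm channel intensity with signal to noise over triplicate slides.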 As to conditions: small-molecule microarray binding, higher = more signal.
In assay [7] the test system is Chordin-like protein 2 (CHRDL2). Kind of assay: CHRDL2 small-molecule binders, primary screen, biochemical, small-molecule microarray, 635 nm fluorescence (AID 1126).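 Further: printed compound slides probed with Chrdl2 protein at 4 µg/mL for 1 h at 4 C; score merges 667 nm emission intensity with signal to noise over three replicate slides.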 The note with it: small-molecule microarray binding, fluorescence 635 nm; higher = more signal.
Assay [8] deals with Concanavalin-A (Canavalia ensiformis) (UniProt P02866). Kind of assay: ConA small-molecule binders, primary screen, artefact control for SMM control protein annotation, biochemical, small-molecule microarray, Alexa647 label, 635 nm (AID 1127).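 Further: z combines 667 nm emission intensity with signal-to-noise across three replicate slides.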 As to conditions: ConA-A647 binding fluorescence, higher = more signal.
The nature of assay [9]: anti-His antibody binders, primary screen, artefact control for SMM control protein annotation, biochemical, small-molecule microarray, 635 nm fluorescence (AID 1128).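 Further: score merges feature fluorescence with signal-to-noise for each printed compound spot.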 The note with it: anti-His Alexa647 antibody binding, higher = more signal.
Assay [10] has as its system Human papillomavirus type 1a E7 protein (residues 1-88). The assay can be described thus: HPV1a E7 small-molecule binders, primary screen, biochemical, small-molecule microarray, residues 1-88, 635 nm (AID 1129). The note with it: small-molecule microarray binding, fluorescence 635 nm; higher = more signal.
The target of assay [11] is Focal adhesion kinase 1 (Homo sapiens) (UniProt Q05397). Kind of assay: small-molecule microarray binders of FAK, primary screen, biochemical, 635/667 nm fluorescence, BSA, DTT (AID 1130).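 Further: composite of spot emission at 667 nm and signal to noise over triplicate slides.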 As to conditions: PTK2 binding, 635 nm fluorescence, higher = more signal.
The test system of assay [12] is Fibrinogen (Alexa647-labelled). The assay can be described thus: fibrinogen binders on compound microarrays, profiling panel, artefact control for SMM control-protein annotation, biochemical, small-molecule microarray, 635/667 nm fluorescence (AID 1131).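 Further: z-score merges 667 nm fluorescence with per-spot signal-to-noise over triplicate slides.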 As to conditions: fibrinogen-A647 binding fluorescence, higher = more signal.
Assay [13] has as its target Follistatin (Homo sapiens) (UniProt P19883). Kind of assay: follistatin binders on small-molecule microarrays, primary screen, biochemical, small-molecule microarray, 635/667 nm fluorescence (AID 1132). The note with it: FST binding, 635 nm fluorescence, higher = more signal.
The target in assay [14] is Fibroblast growth factor 2 (Homo sapiens) (UniProt P09038). Kind of assay: FGF2 binders on small-molecule microarrays, primary screen, biochemical, small-molecule microarray, 635/667 nm fluorescence (AID 1133). As to conditions: small-molecule microarray binding, FGF2, fluorescence 635/667; higher = more signal.
Assay [15] in a line: mitochondrial membrane potential change in A549 cells, profiling panel, cell-based, JC-1 fluorescence, basal, 24 h, 100 nL (AID 1138).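 Further: A549 lung adenocarcinoma cells under basal conditions with no added stimulus; test concentration not given here.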 As to conditions: higher = more signal.
For another assay, the system named is Lefty1. Kind of assay: Lefty1 binders on small-molecule microarrays, primary screen, biochemical, small-molecule microarray, 635/667 nm fluorescence (AID 1139). As to conditions: small-molecule microarray binding, fluorescence 635/667; higher = more signal.
The test system of assay [16] is wheat germ agglutinin (Triticum aestivum), Alexa647-labelled. Kind of assay: wheat germ agglutinin binders on compound microarrays, profiling panel, artefact control for SMM control-protein annotation, biochemical, small-molecule microarray, 635/667 nm fluorescence (AID 1140).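 Further: score merges 667 nm feature emission with signal to noise over triplicate slides.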 As to conditions: WGA-A647 binding, 635 nm fluorescence, higher = more signal.
Assay [17] has as its target Luciferin 4-monooxygenase (Photinus pyralis) (UniProt P08659). Kind of assay: firefly luciferase enzyme inhibitors, primary screen, biochemical, luminescence, purified enzyme, 2006 set (AID 1141).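 Further: cell-free assay with purified firefly luciferase at 100 ng per well in PBS; test concentration not given here.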 As to conditions: SteadyGlo luminescence, 30 min, higher = more signal, called active from +8 up or from −8 down.

Consider five molecules from PubChem BioAssay.

The structures appear in SMILES notation. Active and inactive are the calls of the source.

Chain of Luciferin 4-monooxygenase (Photinus pyralis) (P08659 whole entry, looked up): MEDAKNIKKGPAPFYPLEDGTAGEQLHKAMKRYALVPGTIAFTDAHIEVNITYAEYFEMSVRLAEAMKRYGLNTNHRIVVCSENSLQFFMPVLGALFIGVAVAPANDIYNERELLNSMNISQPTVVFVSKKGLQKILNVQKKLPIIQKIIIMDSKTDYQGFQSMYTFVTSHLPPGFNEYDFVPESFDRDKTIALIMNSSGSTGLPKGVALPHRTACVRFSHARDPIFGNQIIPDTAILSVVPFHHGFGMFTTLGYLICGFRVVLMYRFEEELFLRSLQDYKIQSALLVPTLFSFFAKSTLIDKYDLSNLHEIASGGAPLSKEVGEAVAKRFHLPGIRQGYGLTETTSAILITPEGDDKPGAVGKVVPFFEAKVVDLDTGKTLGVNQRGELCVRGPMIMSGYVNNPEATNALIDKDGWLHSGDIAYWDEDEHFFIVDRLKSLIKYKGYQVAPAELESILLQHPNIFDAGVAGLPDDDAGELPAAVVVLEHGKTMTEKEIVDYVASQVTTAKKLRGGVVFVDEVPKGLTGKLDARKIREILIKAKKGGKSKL
Chain of Focal adhesion kinase 1 (Homo sapiens) (Q05397 whole entry, looked up): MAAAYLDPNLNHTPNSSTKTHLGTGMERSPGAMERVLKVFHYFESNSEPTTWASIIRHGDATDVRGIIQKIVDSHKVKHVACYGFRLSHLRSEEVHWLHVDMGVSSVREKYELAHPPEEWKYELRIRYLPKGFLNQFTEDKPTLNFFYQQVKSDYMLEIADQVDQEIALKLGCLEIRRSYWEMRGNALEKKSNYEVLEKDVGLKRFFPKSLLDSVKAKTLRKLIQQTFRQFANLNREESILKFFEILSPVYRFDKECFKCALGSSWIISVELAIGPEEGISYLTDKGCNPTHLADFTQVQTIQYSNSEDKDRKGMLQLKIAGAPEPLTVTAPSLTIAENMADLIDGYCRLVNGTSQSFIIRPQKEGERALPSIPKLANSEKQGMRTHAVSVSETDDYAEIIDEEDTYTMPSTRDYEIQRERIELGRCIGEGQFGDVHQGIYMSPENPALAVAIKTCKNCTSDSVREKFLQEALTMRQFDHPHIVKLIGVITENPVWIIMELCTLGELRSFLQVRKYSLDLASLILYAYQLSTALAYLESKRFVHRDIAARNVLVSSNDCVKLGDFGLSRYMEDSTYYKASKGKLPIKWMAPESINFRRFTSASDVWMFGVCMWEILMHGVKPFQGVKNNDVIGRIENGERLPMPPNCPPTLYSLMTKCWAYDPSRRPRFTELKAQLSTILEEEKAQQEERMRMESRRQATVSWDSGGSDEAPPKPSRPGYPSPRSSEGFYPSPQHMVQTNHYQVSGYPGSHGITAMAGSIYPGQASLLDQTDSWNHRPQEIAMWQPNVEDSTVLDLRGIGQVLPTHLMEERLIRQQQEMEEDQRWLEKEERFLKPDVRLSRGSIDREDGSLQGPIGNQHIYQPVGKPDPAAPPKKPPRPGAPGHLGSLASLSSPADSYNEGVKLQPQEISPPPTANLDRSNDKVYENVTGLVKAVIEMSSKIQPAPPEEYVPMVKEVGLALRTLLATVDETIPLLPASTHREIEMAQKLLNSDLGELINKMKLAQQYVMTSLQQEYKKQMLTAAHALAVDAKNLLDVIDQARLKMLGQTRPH
Chain of Follistatin (Homo sapiens) (P19883 whole entry, looked up): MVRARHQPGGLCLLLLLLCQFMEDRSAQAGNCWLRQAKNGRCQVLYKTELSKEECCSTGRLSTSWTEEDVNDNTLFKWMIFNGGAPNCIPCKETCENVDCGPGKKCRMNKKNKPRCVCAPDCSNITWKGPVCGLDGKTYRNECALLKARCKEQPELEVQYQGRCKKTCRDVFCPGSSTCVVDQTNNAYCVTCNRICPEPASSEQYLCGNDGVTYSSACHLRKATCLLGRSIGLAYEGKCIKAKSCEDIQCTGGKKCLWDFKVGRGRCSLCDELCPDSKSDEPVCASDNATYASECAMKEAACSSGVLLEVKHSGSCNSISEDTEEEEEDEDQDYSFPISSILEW
Chain of Albumin (Bos taurus) (P02769 whole entry, looked up): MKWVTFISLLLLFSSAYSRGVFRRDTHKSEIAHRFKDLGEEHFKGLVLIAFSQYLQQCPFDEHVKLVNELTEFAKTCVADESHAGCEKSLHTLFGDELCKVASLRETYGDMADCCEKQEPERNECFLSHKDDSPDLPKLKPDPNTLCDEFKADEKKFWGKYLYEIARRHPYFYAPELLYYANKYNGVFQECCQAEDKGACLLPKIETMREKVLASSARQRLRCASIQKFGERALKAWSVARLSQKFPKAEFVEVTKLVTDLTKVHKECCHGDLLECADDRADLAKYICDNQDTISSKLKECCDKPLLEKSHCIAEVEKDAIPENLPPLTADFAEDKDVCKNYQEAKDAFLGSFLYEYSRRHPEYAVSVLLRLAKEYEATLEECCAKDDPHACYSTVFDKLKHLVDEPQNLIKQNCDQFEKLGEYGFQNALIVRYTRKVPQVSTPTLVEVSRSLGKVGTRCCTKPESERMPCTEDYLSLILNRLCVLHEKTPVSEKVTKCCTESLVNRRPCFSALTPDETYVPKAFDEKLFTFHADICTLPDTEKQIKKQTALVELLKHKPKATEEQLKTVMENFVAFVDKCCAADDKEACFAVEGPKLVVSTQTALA
Chain of Fibroblast growth factor 2 (Homo sapiens) (P09038 whole entry, looked up): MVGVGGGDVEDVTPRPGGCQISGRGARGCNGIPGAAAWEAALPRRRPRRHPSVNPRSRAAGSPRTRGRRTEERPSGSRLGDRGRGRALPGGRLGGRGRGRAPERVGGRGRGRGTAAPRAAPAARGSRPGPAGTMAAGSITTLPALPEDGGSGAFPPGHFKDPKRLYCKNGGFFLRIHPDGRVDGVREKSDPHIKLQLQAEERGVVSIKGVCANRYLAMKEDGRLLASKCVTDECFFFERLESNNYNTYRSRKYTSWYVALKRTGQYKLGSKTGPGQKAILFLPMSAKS
Chain of Concanavalin-A (Canavalia ensiformis) (P02866 whole entry, looked up): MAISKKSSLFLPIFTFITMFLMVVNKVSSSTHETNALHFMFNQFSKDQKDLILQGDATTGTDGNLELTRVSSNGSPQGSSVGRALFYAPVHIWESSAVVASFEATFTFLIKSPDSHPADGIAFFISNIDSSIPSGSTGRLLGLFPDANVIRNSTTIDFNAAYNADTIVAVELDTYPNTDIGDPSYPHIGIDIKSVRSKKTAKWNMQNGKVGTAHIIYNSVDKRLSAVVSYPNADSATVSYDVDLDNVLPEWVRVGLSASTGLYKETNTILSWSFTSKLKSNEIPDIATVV

Regarding `C=CC[C@]1(C(=O)O)N=C(c2ccc(OCCCO)cc2)O[C@H]1c1ccccc1`, the composite z-score with Albumin (Bos taurus) was 0.769; in [2] it was -0.0591; in [3], 0.0415; in [4], 0.758; in assay [5] it was 2.37; in assay [6] it was 0.563. Also, the composite z-score in the assay on Sam68 (KHDRBS1) is 0.351; in [7], -0.916; in assay [8], 0.486; in assay [9] it was 0.254; in [10], -0.531; in assay [11] it was -0.231. Further, the composite z-score in assay [12] was 0.243; in [13], -0.367; in assay [14], -0.503; in the assay with Lefty1 it was -1.09; in [16], 1.25. The composite Z-score in [1] is 0.523 (inactive). Further, the z-score in [15] is -0.124; in [17], -1.8 (inactive).

Regarding `O=C1O[C@@H](c2ccccc2)[C@@H](c2ccccc2)N2[C@@H](c3ccc(OCCO)cc3)[C@]3(C(=O)Nc4ccc(C#CCCO)cc43)[C@@H](C(=O)N3CCN(c4ncccn4)CC3)[C@H]12`, the composite z-score was 0.536 with Albumin (Bos taurus); 0.143 in [2]; -0.0684 in assay [3]; 0.485 in [4]; 1.87 in [5]; 0.188 in assay [6]. For the same molecule, the composite z-score was determined as 1.32 in the assay on Sam68 (KHDRBS1); 0.168 in assay [7]; 1.17 in [8]; 0.468 in assay [9]; 1 in [10]; 0.341 in assay [11]. The composite z-score in assay [12] worked out at 0.941; in assay [13], 1.34; in assay [14], 0.331; in the assay with Lefty1, 0.635; in assay [16] it was 1.2. Further, the composite Z-score in assay [1] was 0.337 (inactive). Moreover, the z-score in assay [15] is -0.0856; in assay [17] it was 0.47 (inactive).

For `CN1CCC(CCCO)=CC1C1CC1` (stereo not given), the composite z-score in the assay with Albumin (Bos taurus) was -0.958; in assay [2] it was -0.0918; in assay [3] it was -0.181; in [4], 0.299; in [5] it was 0.238; in assay [6] it was -0.569. The composite z-score in the assay with Sam68 (KHDRBS1) was 0.0585; in [7] it was 0.39; in [8] it was 0.066; in [9], 0.346; in [10], -0.256; in assay [11], -0.233. Moreover, the composite z-score was -0.146 in assay [12]; 0.803 in assay [13]; 0.923 in assay [14]; 1.12 with Lefty1; -0.59 in assay [16]. Further, the composite Z-score in [1] was 3.24 (inactive). Also, the results for the z-score in [15] and in assay [17] were 0.949 and -0.703 (inactive), respectively.

As to `C=CCC(OC(C)=O)[C@@H]1[C@@H](N(Cc2cc3ccccc3o2)C(=O)c2ccc(C)cc2)c2cc(OCCCO)ccc2N1C(=O)c1ccc2ccccc2n1` (stereo not given in full), the composite z-score with Albumin (Bos taurus) is 0.659; in assay [2], -0.0984; in assay [3], -0.0037; in assay [4], -0.135; in assay [5] it was 0.043; in assay [6], -0.348. The composite z-score in the assay on Sam68 (KHDRBS1) is 0.0268; in assay [7], 0.194; in [8], -0.304; in [9], -0.88; in assay [10], -0.593; in [11] it was 0.178. For the same molecule, the composite z-score in assay [12] was -0.589; in assay [13], 0.573; in assay [14], -0.0362; in the assay on Lefty1, -0.114; in assay [16], -0.475. Also, the composite Z-score in [1] was 0.0726 (inactive). For the same molecule, the z-score in [15] was 1.57; in assay [17] it was -1.33 (inactive).

Turning to `COCCCNC(=O)[C@@]1(Sc2ccc(C)cc2)CC(=O)N(Cc2cc(C(F)(F)F)cc(C(F)(F)F)c2)[C@@H]1c1ccc(CO)cc1I`, the composite z-score in the assay with Albumin (Bos taurus) was -0.306; in [2], -0.227; in [3], -0.133; in assay [4], 0.85; in assay [5] it was 0.57; in assay [6], -0.874. For the same molecule, the composite z-score in the assay with Sam68 (KHDRBS1) was -0.955; in assay [7] it was -1.19; in assay [8], -0.82; in assay [9] it was -0.21; in assay [10] it was -1.1; in [11], 0.144. In addition, the composite z-score in assay [12] was -1.86; in assay [13], -0.993; in [14], -0.511; in the assay with Lefty1, -1.66; in assay [16] it was -1.1. Further, the composite Z-score in assay [1] is 0.297 (inactive). The z-score in assay [15] is 0.915; in [17], -0.503 (inactive).
